# According to PubChem BioAssay (EPA / NIEHS):
# Records with an inconclusive call do not appear. The source made the active and inactive calls. Rule for the calls, unless noted: active = hit-call score of the fitted dose curve at least 0.9, where 1 is the maximum; inactive = score below 0.9.
# How the values were obtained:
# [1] = ATG_NFI_CIS: Attagene CIS-FACTORIAL HepG2 Assay for human Nuclear Factor I (NFI) (AID 2282989); conditions: HepG2 cis-regulatory reporter, NFI response element transcription; actives raise or lower the signal
# Procedure, shortened: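 Read-out: reporter mRNA via RT-PCR plus capillary electrophoresis with fluorescence detection. Transiently transfected HepG2 (endogenous TF activity on cis promoters), 24 h compound exposure; gain or loss of signal fitted against DMSO.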
# [2] = target: Myc proto-oncogene protein (Homo sapiens) (UniProt P01106); test: ATG_Myc_CIS: Attagene CIS-FACTORIAL HepG2 Assay for human Myelocytomatosis (Myc) Proto-Oncogene Transcription Factor (AID 2282990); conditions: HepG2, Attagene cis-reporter transcription factor activity; actives raise or lower the signal
# Procedure, shortened: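 Transiently transfected HepG2 cells bearing cis-promoter reporter units for endogenous transcription factors; 24 h exposure. Reporter mRNA measured by RT-PCR, 6-FAM primer extension, HpaI cut and capillary electrophoresis; bidirectional fit relative to DMSO.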
# [3] = ATG_NRF2_ARE_CIS: Attagene CIS-FACTORIAL HepG2 Assay for human Nuclear Factor Erythroid 2 Related Factor 2 (NFR2) response to Antioxidant Response Elements (ARE) (AID 2282992); conditions: HepG2 Attagene ARE/NRF2 reporter, transcription factor activity; actives raise or lower the signal
# Procedure, shortened: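 Endogenous transcription factor activity read out as reporter transcript levels (RT-PCR plus capillary electrophoresis, fluorescence) in transiently transfected HepG2 cells. Measured at 24 h after dosing; gain or loss of signal fitted versus DMSO.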
# [4] = ATG_Oct_MLP_CIS: Attagene CIS-FACTORIAL HepG2 Assay for human Octamer-Binding Transcription Factor (Oct) (AID 2282993); conditions: HepG2 Attagene cis-factorial Oct reporter, mRNA; actives raise or lower the signal
# Procedure, shortened: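 Read-out: reporter mRNA via RT-PCR plus capillary electrophoresis of 6-FAM-labelled fragments. Transiently transfected HepG2, 24 h exposure, endogenous TF activity on cis elements. Gain or loss of signal fitted relative to DMSO.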
# [5] = target: Cellular tumor antigen p53 (Homo sapiens) (UniProt P04637); test: ATG_p53_CIS: Attagene CIS-FACTORIAL HepG2 Assay for human p53 Transcription Factor (AID 2282994); conditions: HepG2 p53 cis-element reporter, Attagene mRNA; actives raise or lower the signal
# Procedure, shortened: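 Endogenous p53 activity read in transiently transfected HepG2 from a cis-element-driven reporter transcript after 24 h exposure. RNA reverse-transcribed, PCR-amplified, fluorescently labelled and sized by capillary electrophoresis; gain or loss fitted against DMSO baseline.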
# [6] = BSK_3C_TissueFactor: BioMAP Diversity Plus: 3C Assay for Tissue Factor Biomarker Activity (AID 2282997); conditions: BioMAP 3C HUVEC, tissue factor biomarker readout; actives raise or lower the signal
# Procedure, shortened: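 Tissue factor on primary human umbilical vein endothelium was read by ELISA 24 h after dosing, gain or loss relative to DMSO. Cytotoxicity ran alongside via SRB (0.1%, TCA-fixed, 560 nm).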
# [7] = BSK_3C_uPAR: BioMAP Diversity Plus: 3C Assay for Urokinase-type plasminogen activator receptor (uPAR) Biomarker Activity (AID 2282998); conditions: BioMAP 3C HUVEC, uPAR biomarker ELISA; actives raise or lower the signal
# Procedure, shortened: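 HUVEC primary cells; 24 h post-dose; uPAR by ELISA; gain or loss of signal fitted bidirectionally vs DMSO baseline.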
# [8] = BSK_3C_VCAM1: BioMAP Diversity Plus: 3C Assay for Vascular cell adhesion molecule 1 (VCAM1) Biomarker Activity (AID 2282999); conditions: BioMAP 3C HUVEC, VCAM1 ELISA, cytokine-stimulated; actives raise or lower the signal
# Procedure, shortened: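 HUVEC primary cells, 24 h compound exposure; VCAM-1 by ELISA; gain/loss of signal fitted bidirectionally vs DMSO baseline.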
# [9] = BSK_4H_Eotaxin3: BioMAP Diversity Plus: 4H Assay for Eotaxin 3 Biomarker Activity (AID 2283000); conditions: primary human endothelial cells (HUVEC); actives raise or lower the signal;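 note: CCL26 protein level quantified by ELISA in parallel with SRB cytotoxicity check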
# Procedure, shortened: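 Human umbilical vein endothelial cells (BSK_4H system) dosed with test chemical; Eotaxin-3 (CCL26) measured by ELISA 24 h after dosing. Bidirectional curve fitting relative to DMSO negative control as baseline.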
# [10] = target: human Peroxisome Proliferator-activated Receptor delta (PPARd), PPARD (gene 5467) (UniProt Q03181); test: ATG_PPARd_TRANS: Attagene TRANS-FACTORIAL HepG2 Assay for human Peroxisome Proliferator-activated Receptor delta (PPARd) (AID 2283002; active = hit-call score of the fitted dose curve at least 0.9, where 1 is the maximum)
# Procedure, shortened: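 HepG2 cells transiently transfected with GAL4-UAS multiplexed reporter units driven by exogenous chimeric NR-GAL4 proteins; 24 h compound exposure. Reporter mRNA measured by RT-PCR, 6-FAM primer extension, HpaI digestion and capillary electrophoresis; gain of signal fitted relative to DMSO.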
# [11] = read-out: Intercellular Adhesion Molecule 1 (ICAM1), ICAM1 (gene 3383); test: BSK_3C_ICAM1: BioMAP Diversity Plus: 3C Assay for Intercellular Adhesion Molecule 1 (ICAM1) Biomarker Activity (AID 2283003); conditions: primary human endothelial cells (HUVEC); actives raise or lower the signal
# Procedure, shortened: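 ELISA readout of ICAM1 in human umbilical vein endothelial cells in the 3C system, taken 24 h post-dose. Gain or loss of signal versus DMSO was fitted in both directions, with SRB total-protein staining run in parallel.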
# [12] = target: human Retinoic Acid Receptor beta (RARb), RARB (gene 5915) (UniProt P10826); test: ATG_RARb_TRANS: Attagene TRANS-FACTORIAL HepG2 Assay for human Retinoic Acid Receptor beta (AID 2283004; active = hit-call score of the fitted dose curve at least 0.9, where 1 is the maximum)
# Procedure, shortened: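 Induction of reporter mRNA from a chimeric RARb-Gal4 construct was measured by RT-PCR, FAM labelling, HpaI digestion and capillary electrophoresis. Measurements followed 24 h compound treatment of transiently transfected human HepG2 liver cells, with DMSO as baseline.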
# [13] = target: Retinoic acid receptor alpha (Homo sapiens) (UniProt P10276); test: ATG_RARa_TRANS: Attagene TRANS-FACTORIAL HepG2 Assay for human Retinoic Acid Receptor alpha (RARa) (AID 2283005; active = hit-call score of the fitted dose curve at least 0.9, where 1 is the maximum)
# Procedure, shortened: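 HepG2 transiently transfected with multiplex GAL4-UAS reporter units including a human RARa–GAL4 chimera; 24 h compound exposure. Reporter mRNA quantified by RT-PCR, 6-FAM labeling and capillary electrophoresis; gain of signal versus DMSO.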
# [14] = BSK_3C_Proliferation: Cell Proliferation Assessment in the BioMAP Diversity Plus: 3C Assay (AID 2283006); conditions: primary human endothelial cells (HUVEC)
# Procedure, shortened: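 Proliferation as total protein: sulforhodamine B (0.1%) stain of TCA-fixed subconfluent human umbilical vein endothelial cells, absorbance 560 nm, 48 h after dosing. Activity fitted in both directions against DMSO baseline.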
# [15] = target: Nuclear receptor subfamily 1 group I member 2 (Homo sapiens) (UniProt O75469); test: ATG_PXR_TRANS: Attagene TRANS-FACTORIAL HepG2 Assay for human Pregnane X Receptor (PXR) (AID 2283008; active = hit-call score of the fitted dose curve at least 0.9, where 1 is the maximum)
# Procedure, shortened: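 Transactivation by exogenous PXR–GAL4 fusion measured as reporter transcript induction after 24 h compound treatment of transfected human HepG2 cells. Read-out via RT-PCR and capillary electrophoresis of labelled fragments, fitted upward relative to DMSO.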
# [16] = target: human Retinoic Acid Receptor gamma (RARg), RARG (gene 5916) (UniProt P13631); test: ATG_RARg_TRANS: Attagene TRANS-FACTORIAL HepG2 Assay for human Retinoic Acid Receptor gamma (RARg) (AID 2283009; active = hit-call score of the fitted dose curve at least 0.9, where 1 is the maximum)
# Procedure, shortened: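 Transactivation of exogenous RARg-Gal4 fusion measured as reporter transcript induction after 24 h in transfected HepG2 cells. RNA reverse-transcribed, amplified, fluorescently labeled and resolved by capillary electrophoresis; increase relative to DMSO.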
# [17] = target: human Peroxisome Proliferator-activated Receptor alpha (PPARa), PPARA (gene 5465) (UniProt Q07869); test: ATG_PPARa_TRANS: Attagene TRANS-FACTORIAL HepG2 Assay for human Peroxisome Proliferator-activated Receptor alpha (PPARa) (AID 2283001; active = hit-call score of the fitted dose curve at least 0.9, where 1 is the maximum;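 for AC50: potency for gain of reporter signal over DMSO so agonist or activator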)
# Procedure, shortened: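 HepG2, transient MRTU transfection, 24 h treatment. RT-PCR → FAM labelling → capillary electrophoresis. Fit vs DMSO, positive direction.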
# [18] = target: human RAR-related Orphan Receptor gamma (RORg), RORC (gene 6097) (UniProt P51449); test: ATG_RORg_TRANS: Attagene TRANS-FACTORIAL HepG2 Assay for human RAR-related Orphan Receptor gamma (RORg) (AID 2283011; active = hit-call score of the fitted dose curve at least 0.9, where 1 is the maximum)
# Procedure, shortened: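 Reporter transcripts from a transfected RORg-GAL4 chimera in HepG2 cells were quantified 24 h after dosing by RT-PCR, 6-FAM labelling, HpaI digestion and capillary electrophoresis; increases over DMSO baseline were fitted.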
# [19] = target: Peroxisome proliferator-activated receptor gamma (Homo sapiens) (UniProt P37231); test: ATG_PPARg_TRANS: Attagene TRANS-FACTORIAL HepG2 Assay for human Peroxisome Proliferator-activated Receptor-gamma (PPARg) (AID 2283007; active = hit-call score of the fitted dose curve at least 0.9, where 1 is the maximum)
# Procedure, shortened: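 Transient transfection of HepG2 with GAL4-UAS-driven reporter units; chemical dosing 24 h; total RNA → oligo(dT) RT → PCR with reporter primers → 6-FAM primer extension → HpaI digest 2 h 37 C → capillary electrophoresis. Positive direction vs DMSO.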
# Nuclear receptor subfamily 1 group I member 2 (Homo sapiens), sequence (O75469 whole entry, looked up, the tested form may be a part): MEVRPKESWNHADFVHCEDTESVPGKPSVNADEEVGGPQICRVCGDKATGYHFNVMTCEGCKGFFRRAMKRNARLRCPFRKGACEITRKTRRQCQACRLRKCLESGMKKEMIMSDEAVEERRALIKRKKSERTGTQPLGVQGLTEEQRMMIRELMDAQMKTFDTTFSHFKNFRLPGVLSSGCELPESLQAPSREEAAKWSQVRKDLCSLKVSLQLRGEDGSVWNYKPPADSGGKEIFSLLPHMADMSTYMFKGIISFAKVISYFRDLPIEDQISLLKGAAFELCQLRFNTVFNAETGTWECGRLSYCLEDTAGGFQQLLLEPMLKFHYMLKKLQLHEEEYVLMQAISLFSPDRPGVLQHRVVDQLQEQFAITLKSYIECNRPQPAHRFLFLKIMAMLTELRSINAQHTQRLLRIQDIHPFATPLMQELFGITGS
# human Peroxisome Proliferator-activated Receptor delta (PPARd), PPARD (gene 5467), sequence (Q03181 whole entry, looked up, the tested form may be a part): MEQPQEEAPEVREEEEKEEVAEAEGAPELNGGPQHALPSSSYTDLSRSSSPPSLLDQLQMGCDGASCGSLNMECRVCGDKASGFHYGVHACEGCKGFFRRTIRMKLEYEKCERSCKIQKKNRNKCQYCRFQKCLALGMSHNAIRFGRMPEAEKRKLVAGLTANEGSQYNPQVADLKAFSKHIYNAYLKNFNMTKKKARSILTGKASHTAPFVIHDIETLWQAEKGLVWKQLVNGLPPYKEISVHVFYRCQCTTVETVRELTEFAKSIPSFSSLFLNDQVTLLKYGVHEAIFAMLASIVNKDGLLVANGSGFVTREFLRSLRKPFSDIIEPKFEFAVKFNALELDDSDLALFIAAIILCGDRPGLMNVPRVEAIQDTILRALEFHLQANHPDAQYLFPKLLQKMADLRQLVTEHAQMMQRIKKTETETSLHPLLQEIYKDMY
# human Retinoic Acid Receptor beta (RARb), RARB (gene 5915), sequence (P10826 whole entry, looked up, the tested form may be a part): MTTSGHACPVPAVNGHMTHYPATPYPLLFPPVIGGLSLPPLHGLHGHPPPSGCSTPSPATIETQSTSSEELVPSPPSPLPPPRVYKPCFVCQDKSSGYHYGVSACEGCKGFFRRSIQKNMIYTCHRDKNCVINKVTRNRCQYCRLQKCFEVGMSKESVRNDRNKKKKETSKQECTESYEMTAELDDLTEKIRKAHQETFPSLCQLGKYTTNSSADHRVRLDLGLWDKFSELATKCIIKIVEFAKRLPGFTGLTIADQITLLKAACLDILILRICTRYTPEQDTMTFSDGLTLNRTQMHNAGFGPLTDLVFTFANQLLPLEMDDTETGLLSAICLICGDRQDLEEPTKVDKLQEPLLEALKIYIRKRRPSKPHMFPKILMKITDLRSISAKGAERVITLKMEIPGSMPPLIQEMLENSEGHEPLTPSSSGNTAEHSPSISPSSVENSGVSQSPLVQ
# Cellular tumor antigen p53 (Homo sapiens), sequence (P04637 whole entry, looked up): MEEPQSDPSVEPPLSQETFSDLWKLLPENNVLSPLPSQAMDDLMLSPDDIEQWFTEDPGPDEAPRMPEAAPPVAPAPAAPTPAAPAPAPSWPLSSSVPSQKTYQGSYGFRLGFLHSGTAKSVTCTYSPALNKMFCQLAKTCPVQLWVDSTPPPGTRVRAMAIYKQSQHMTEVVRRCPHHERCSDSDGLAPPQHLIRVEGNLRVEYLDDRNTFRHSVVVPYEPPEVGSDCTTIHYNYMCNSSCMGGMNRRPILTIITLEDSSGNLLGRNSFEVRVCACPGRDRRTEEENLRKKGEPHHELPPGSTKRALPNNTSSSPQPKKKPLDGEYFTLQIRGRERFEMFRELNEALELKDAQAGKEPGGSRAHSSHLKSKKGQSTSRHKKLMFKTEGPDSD
# human Peroxisome Proliferator-activated Receptor alpha (PPARa), PPARA (gene 5465), sequence (Q07869 whole entry, looked up): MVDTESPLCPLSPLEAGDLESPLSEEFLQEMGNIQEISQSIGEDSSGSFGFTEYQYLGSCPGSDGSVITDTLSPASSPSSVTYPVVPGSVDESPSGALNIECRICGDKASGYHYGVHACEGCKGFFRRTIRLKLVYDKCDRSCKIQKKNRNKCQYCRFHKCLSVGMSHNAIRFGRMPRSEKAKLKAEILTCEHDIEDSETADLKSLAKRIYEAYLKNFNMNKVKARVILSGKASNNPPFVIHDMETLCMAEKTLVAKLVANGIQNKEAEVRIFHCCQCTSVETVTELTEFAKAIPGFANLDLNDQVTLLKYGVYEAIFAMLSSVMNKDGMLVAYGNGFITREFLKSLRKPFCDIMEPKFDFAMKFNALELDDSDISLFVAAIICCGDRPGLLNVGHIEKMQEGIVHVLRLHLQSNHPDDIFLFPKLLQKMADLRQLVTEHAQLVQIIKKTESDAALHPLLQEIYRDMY
# Myc proto-oncogene protein (Homo sapiens), sequence (P01106 whole entry, looked up): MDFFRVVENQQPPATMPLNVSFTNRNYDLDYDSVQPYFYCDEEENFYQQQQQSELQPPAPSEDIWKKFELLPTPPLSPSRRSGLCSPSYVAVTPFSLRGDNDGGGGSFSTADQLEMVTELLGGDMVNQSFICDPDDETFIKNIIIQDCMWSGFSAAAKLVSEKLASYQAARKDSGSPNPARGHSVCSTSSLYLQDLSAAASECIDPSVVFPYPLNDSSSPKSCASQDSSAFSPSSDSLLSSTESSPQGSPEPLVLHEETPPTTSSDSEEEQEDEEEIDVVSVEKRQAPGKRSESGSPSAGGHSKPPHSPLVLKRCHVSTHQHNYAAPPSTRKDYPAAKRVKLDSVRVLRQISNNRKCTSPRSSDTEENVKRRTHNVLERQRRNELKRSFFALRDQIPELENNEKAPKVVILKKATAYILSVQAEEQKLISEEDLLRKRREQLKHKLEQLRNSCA
# human Retinoic Acid Receptor gamma (RARg), RARG (gene 5916), sequence (P13631 whole entry, looked up, the tested form may be a part): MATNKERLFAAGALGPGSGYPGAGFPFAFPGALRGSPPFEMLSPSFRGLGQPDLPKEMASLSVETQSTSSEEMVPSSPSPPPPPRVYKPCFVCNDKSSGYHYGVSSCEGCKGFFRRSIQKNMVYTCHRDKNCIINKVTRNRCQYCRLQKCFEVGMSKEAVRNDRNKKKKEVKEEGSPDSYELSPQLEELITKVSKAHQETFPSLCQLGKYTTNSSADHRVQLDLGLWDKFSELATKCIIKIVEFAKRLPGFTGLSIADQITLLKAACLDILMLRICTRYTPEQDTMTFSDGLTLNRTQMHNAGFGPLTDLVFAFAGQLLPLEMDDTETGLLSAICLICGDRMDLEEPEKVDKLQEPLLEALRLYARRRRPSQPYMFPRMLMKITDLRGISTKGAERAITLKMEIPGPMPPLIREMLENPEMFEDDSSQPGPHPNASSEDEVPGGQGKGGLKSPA
# human RAR-related Orphan Receptor gamma (RORg), RORC (gene 6097), sequence (P51449 whole entry, looked up, the tested form may be a part): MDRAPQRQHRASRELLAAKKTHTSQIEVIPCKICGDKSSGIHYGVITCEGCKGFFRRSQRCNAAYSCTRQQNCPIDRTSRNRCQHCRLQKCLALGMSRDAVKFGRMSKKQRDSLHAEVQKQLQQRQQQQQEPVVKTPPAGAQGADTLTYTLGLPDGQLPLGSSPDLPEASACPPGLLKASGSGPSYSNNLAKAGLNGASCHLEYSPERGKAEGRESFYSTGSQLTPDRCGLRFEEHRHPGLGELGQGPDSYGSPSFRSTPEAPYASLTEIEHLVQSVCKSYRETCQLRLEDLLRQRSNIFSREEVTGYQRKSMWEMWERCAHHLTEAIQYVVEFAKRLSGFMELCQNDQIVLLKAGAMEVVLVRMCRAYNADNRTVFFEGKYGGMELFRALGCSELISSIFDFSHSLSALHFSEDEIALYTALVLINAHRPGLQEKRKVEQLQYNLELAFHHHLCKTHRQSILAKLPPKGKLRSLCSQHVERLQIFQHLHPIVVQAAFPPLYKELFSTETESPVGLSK
# Peroxisome proliferator-activated receptor gamma (Homo sapiens), sequence (P37231 whole entry, looked up, the tested form may be a part): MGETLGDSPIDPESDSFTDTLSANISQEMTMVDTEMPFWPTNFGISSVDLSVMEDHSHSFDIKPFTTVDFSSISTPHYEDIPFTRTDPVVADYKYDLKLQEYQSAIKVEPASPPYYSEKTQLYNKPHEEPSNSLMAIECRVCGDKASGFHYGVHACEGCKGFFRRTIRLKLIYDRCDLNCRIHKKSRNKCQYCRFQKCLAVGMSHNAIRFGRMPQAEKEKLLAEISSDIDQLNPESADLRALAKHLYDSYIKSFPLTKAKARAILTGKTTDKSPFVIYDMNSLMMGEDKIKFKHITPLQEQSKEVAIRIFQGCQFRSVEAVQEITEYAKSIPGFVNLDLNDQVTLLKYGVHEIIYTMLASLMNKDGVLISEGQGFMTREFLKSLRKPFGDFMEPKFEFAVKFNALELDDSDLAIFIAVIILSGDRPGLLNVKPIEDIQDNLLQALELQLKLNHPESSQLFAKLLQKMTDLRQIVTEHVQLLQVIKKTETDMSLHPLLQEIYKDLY
# Retinoic acid receptor alpha (Homo sapiens), sequence (P10276 whole entry, looked up, the tested form may be a part): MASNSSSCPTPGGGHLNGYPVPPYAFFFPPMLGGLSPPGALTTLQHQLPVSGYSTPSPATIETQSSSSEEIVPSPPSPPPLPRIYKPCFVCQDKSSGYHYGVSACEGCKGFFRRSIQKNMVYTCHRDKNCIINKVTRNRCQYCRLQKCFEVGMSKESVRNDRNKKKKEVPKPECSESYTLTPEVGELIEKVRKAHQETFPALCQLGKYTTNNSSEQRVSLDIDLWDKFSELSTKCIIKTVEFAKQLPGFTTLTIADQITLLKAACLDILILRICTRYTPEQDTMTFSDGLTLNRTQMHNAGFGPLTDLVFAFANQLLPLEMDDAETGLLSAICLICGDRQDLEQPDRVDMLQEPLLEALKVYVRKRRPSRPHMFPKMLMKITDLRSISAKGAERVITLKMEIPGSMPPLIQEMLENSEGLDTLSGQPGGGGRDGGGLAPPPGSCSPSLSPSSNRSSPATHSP
structure (smiles),measurement,setting,value
Cc1ccc(C)c(O)c1,outcome,[1],inactive
same,outcome,[2],inactive
same,outcome,[3],inactive
same,outcome,[4],inactive
same,outcome,[5],inactive
same,outcome,[6],inactive
same,outcome,[7],inactive
same,outcome,[8],inactive
same,outcome,[9],inactive
same,outcome,[10],inactive
same,outcome,[11],inactive
same,outcome,[12],inactive
same,outcome,[13],inactive
same,outcome,[14],inactive
same,outcome,[15],inactive
same,outcome,[16],inactive
CC(C)=CCCC(C)=CC=O,outcome,[1],inactive
same,outcome,[2],inactive
same,AC50,[3],62.4 µM (active)
same,outcome,[4],inactive
same,outcome,[5],inactive
same,outcome,[6],inactive
same,outcome,[7],inactive
same,outcome,[8],inactive
same,outcome,[9],inactive
same,AC50,[17],58.6 µM (active)
same,outcome,[10],inactive
same,outcome,[11],inactive
same,outcome,[14],inactive
same,AC50,[15],4.42 µM (active)
same,outcome,[18],inactive
CC(=O)OCCC(C)C,outcome,[1],inactive
same,outcome,[2],inactive
same,outcome,[3],inactive
same,outcome,[4],inactive
same,outcome,[5],inactive
same,outcome,[6],inactive
same,outcome,[7],inactive
same,outcome,[8],inactive
same,outcome,[9],inactive
same,outcome,[17],inactive
same,outcome,[11],inactive
same,outcome,[14],inactive
CC(=O)c1ccc2c(c1)[C@H](NC(=O)c1ccc(F)cc1)[C@@H](O)C(C)(C)O2,outcome,[1],inactive
same,outcome,[2],inactive
same,outcome,[3],inactive
same,outcome,[4],inactive
same,outcome,[5],inactive
same,outcome,[6],inactive
same,outcome,[7],inactive
same,outcome,[8],inactive
same,outcome,[9],inactive
same,outcome,[17],inactive
same,outcome,[11],inactive
same,outcome,[12],inactive
same,outcome,[14],inactive
same,outcome,[19],inactive
same,AC50,[15],12.7 µM (active)
same,outcome,[16],inactive
same,outcome,[18],inactive
Cn1c(=O)cc(Oc2ccc(F)cc2F)c2cnc(NCC(C)(C)O)nc21,AC50,[1],9.46 µM (active)
same,outcome,[2],inactive
same,outcome,[3],inactive
same,outcome,[4],inactive
same,AC50,[5],41.7 µM (active)
same,AC50,[6],1.4 µM (active)
same,outcome,[7],inactive
same,outcome,[8],inactive
same,outcome,[9],inactive
same,outcome,[11],inactive
same,outcome,[14],inactive
same,AC50,[19],6.3 µM (active)
same,outcome,[15],inactive
CC1=CC(=O)CC(C)(C)C1,outcome,[1],inactive
same,outcome,[2],inactive
same,outcome,[3],inactive
same,outcome,[4],inactive
same,outcome,[5],inactive
same,outcome,[6],inactive
same,outcome,[7],inactive
same,outcome,[8],inactive
same,outcome,[9],inactive
same,outcome,[11],inactive
same,outcome,[14],inactive
same,outcome,[15],inactive
Cc1ccc(S(=O)(=O)O)cc1C,outcome,[1],inactive
same,outcome,[2],inactive
same,outcome,[3],inactive
same,outcome,[4],inactive
same,outcome,[5],inactive
same,outcome,[6],inactive
same,outcome,[7],inactive
same,outcome,[8],inactive
same,outcome,[9],inactive
same,outcome,[17],inactive
same,outcome,[10],inactive
same,outcome,[11],inactive
same,outcome,[12],inactive
same,outcome,[13],inactive
same,outcome,[14],inactive
same,outcome,[15],inactive
